# From ChEMBL document CHEMBL3988442, “University of Dundee, Small-Polar-MMV Screening Library” (2021)
# In all, about 85,000 compounds went through this assay and about 440 (0.52%) showed an effect of 50% or more. For the sample, strong results were picked, then their nearest neighbours and some compounds at random.
# Assay: In vitro enzyme assay to detect hydrolysis of chlorophenol red-beta-D-[…] directly proportional to the number of Toxoplasma stably expressing beta-galactosidase
# Assay type: functional, organism-based, Toxoplasma gondii
# Parameters: scale not given: in the data most compounds retested in dose-response had high values
SMILES,Percent Effect (50 µM) [%],Percent Effect (10 µM) [%]
O=C1CCCN1CCCNCc1cccs1,4.585,
CC(C)C(=O)Nc1cc(C(C)(C)C)nn1-c1ccccn1,,-3.105
COCC(=O)N1CCN(c2ncnc3cccc(F)c23)CC1,,-5.192
COC(=O)c1cnc(OC)cn1,10.7,
CCOc1ncccc1C(=O)N1CCC(COC)C1 (stereo unspecified),-5.58,
COc1ccccc1C1(CNc2snc(Cl)c2C#N)CCOCC1,,-0.2674
CCS(=O)(=O)N1CCC(NC(=O)c2ccc(Cl)o2)CC1,-2.927,
CCCc1nc(NCC(=O)N2CCOCC2)c2c(n1)c(C)nn2CC,,3.704
CC1(C)CN(c2nccnc2C#N)CCS1(=O)=O,-1.06,
Cc1nc(CC(=O)NCc2csc(N3CCCC3)n2)cs1,,-6.671
NCc1ccnc(OCC2CC2)c1,3.263,
Cn1cc(CN2C[C@@H]3COC[C@@H](C(=O)N4CCCCO4)[C@@H]3C2)cn1.O=C(O)C(F)(F)F.O=C(O)C(F)(F)F,,0.4992
CC(=O)Nc1ncc(S(=O)(=O)Nc2ccc(F)cc2)s1,,2.51
COc1c(C)cnc(CNC(=O)NC2CC2)c1C,8.679,
COc1ccc(CNC(=O)C2=NN(c3ccc(C)cc3)C(=O)CN2)cc1,,-0.9855
CCCn1c(N2CCCCC2)nc2c(C)nn(C)c2c1=O,,85.32
COCC(C)(O)C(F)(F)F (stereo unspecified),7.186,
COC[C@@H]1CCC[C@@]12CN(Cc1ccc(C)s1)CCO2.O=C(O)C(F)(F)F,,74.98
CC(C(N)=O)N(C)CCCOc1ccccc1 (stereo unspecified),9.989,
NC(=O)c1ccccc1COC(=O)c1ccsc1,4.513,
NC(=O)C1CCCN1C(=O)C1CCNCC1 (stereo unspecified),-2.32,
NCc1ccc(C(=O)N2CCN(C3CC3)C(=O)C2)cc1,8.158,
NC(=O)OCCNC(=O)c1occc1Br,5.554,
Cc1ccc(CNC(=O)c2cc(NC(=O)C3CC3)n(C)n2)o1,,2.088

SMILES,Percent Effect (50 µM) [%],Percent Effect (10 µM) [%]
N#Cc1cccnc1NCC1COc2ccccc2O1 (stereo unspecified),-5.408,
Cc1ncc(CNCCO)c2cc(C(=O)c3ccc(Br)cc3)oc12.Cl,,76.96
COc1cc(Br)ccc1CCCNC(=O)C(C)O (stereo unspecified),0.2477,
Cc1cc(NCCO)nc(N2CCCC2)c1C#N,,1.046
CN(C)[C@H]1CCCCN(C(=O)Cn2cc(Cl)cn2)C1,95.45,
NCc1cc(Br)c2c(c1)OCO2,33.59,
COCc1nn(CC(=O)c2cc(F)ccc2F)c(=O)o1,53.45,
CCN(CCNS(=O)(=O)C1CCOCC1)C(=O)OC(C)(C)C,,6.938
CC(NS(C)(=O)=O)C(=O)NCCCc1ccncc1 (stereo unspecified),0.4518,
CCOCCCNc1nc2c(s1)c(C)nn2C,,-0.8738
Cc1cc(C2CCCN2)no1 (stereo unspecified),-6.252,
O=C(NCCOCCO)c1cn2ccsc2n1,19.68,
O=C(CN1CCCC(c2noc(C3CC3)n2)C1)N1CCCC1 (stereo unspecified),,4.609
O=C(Nc1cnccn1)c1ccc(F)cn1,3.391,
Cn1cc(C(N)=O)c(NCc2ccc(F)c(C#N)c2)n1,-8.67,
NC(=O)COC(=O)c1cc(Cl)cc(C(F)(F)F)c1,-16.81,
NCCCn1nc2ccccn2c1=O,7.053,
CN(C)c1ncc2c(n1)CN(C1CC(C)(C)NC(C)(C)C1)C2=O,,-0.4714
OC1(C2CCCCC2)CCNCC1,0.8115,
Cc1nn(C)c(C)c1NC(=O)N1CCSCC1,-12.54,
CCOCCSc1nnnn1CC1CCCO1 (stereo unspecified),4.057,
O=C1c2ccc(F)cc2C(=O)N1Cc1ccccn1,-3.473,
O=C(N[C@@H]1CNC[C@H]1CO)C1CCC1,-0.2309,
CC(C)N(CC(N)=O)CC(=O)NCCc1cccs1,12.36,

SMILES,Percent Effect (50 µM) [%],Percent Effect (10 µM) [%]
Cc1cccc(C2CCCN2)n1 (stereo unspecified),-3.572,
CNC(=O)NC(=O)CCN1CCCC(C(F)(F)F)C1 (stereo unspecified),-7.84,
Cc1ccc([C@]2(O)CC[C@H]3CN(Cc4cccc(F)c4F)C[C@H]32)nc1.O=C(O)CC(O)(CC(=O)O)C(=O)O,,-4.995
CN1CCC(NCC(O)c2cccc(OCc3ccccc3)c2)CC1 (stereo unspecified),,74.89
CCc1n[nH]c(NC(=O)c2cc(C(C)=O)cs2)n1,-2.258,
CN(C)C(=O)c1cc(-c2ccncc2)[nH]n1,,-7.126
O=C(NCc1csc(N2CCCC2)n1)C1CNCCO1 (stereo unspecified),26.16,
Cn1nc2c(cc1=O)CN(c1ncnc3sccc13)CC2,,80.8
Cc1cnc(NCC(O)CN2CCCCC2)nc1 (stereo unspecified),-5.965,
COc1c(C)cnc(CN(C)C)c1C,0.7571,
CCC(N)(CC)CNS(=O)(=O)c1ccc2c(c1)CCO2,-2.355,
COc1cccc(-c2cccc(N3CCC(N[C@@H]4CCOC4)CC3)c2)c1,,25.91
Cc1ncc(CNCC(C)O)c2cc(C(=O)c3ccc(Br)cc3)oc12.Cl (stereo unspecified),,12.01
Cc1ccccc1CC(=O)N(C)C,-4.007,
CC(C)c1nnsc1CNC(=O)CCc1csc(N)n1,-4.031,
Cc1cc2c(cc1S(=O)(=O)N1CCCC(N)C1)OCO2 (stereo unspecified),6.23,
O=C(CN1CCCC(c2ccn[nH]2)C1)Nc1nc2c(s1)CCCC2 (stereo unspecified),,31.73
CC(=O)Nc1ncc(S(=O)(=O)Nc2ccc3c(c2)OCCO3)s1,,68.62
COC(=O)c1ccc(CN2CCCC(CO)C2)cc1 (stereo unspecified),-14.35,
Cc1cc(C)n(-c2nc(NCCCO)c3c4c(sc3n2)CCCC4)n1,,81.16
COc1ccc(N2Cc3nc(N)ncc3C2=O)cc1Cl,,-32.44
CC(CSc1n[nH]c(-c2ccccn2)n1)CS(C)(=O)=O (stereo unspecified),14.41,
CC1CCN(C(=O)Cn2cncc(Br)c2=O)CC1,8.773,
Cc1cnc(C(NC(=O)NCc2nc(C3CC3)no2)C2CC2)s1 (stereo unspecified),,2.41

SMILES,Percent Effect (50 µM) [%],Percent Effect (10 µM) [%]
Cc1cncc(C(=O)N2CCCC2C(C)(C)O)c1 (stereo unspecified),98.37,
COc1ccc(S(=O)(=O)N2CCN(C)CC2)c(C)c1C,5.644,
NCc1cccc(CN2CCCC2=O)c1,-4.942,
COC(=O)c1cnc(C)c(OC)c1,-7.167,
COc1ccc2[nH]c(N3CCOCC3)nc2c1,4.618,
CCn1c(NCc2ccco2)nc2c(C)nn(C)c2c1=O,,8.368
Cc1noc(C)c1CCCNC(=O)Nc1ccc2c(c1)CC(=O)N2,,-25.73
CN1CCC(NC(=O)c2cc3ccccc3s2)C1=O (stereo unspecified),52.45,
Cn1nc(CC#N)c2ccccc21,-11.92,
Cn1nc(CNC(=O)C2CC2)cc1C1CC1,,-6.984
COCCc1noc(C2CNC2)n1,-4.923,
CC(C)(C)OC(=O)NC[C@@H]1CCC[C@H]1N,-4.138,
CNC(=O)[C@@H]1CCCN1,-5.087,
c1ccc(-c2nn3c(CN4CCOCC4)nnc3s2)nc1,,71.31
O=C(NCc1ccc2c(c1)OCO2)n1ccnc1,96.82,
COc1ccc(CCNC(=O)NCCCC(N)=O)cc1,98.98,
CC(C)(CO)NCC(O)c1cccc(F)c1 (stereo unspecified),95.56,
O=C1CN(CC(=O)Nc2c(Cl)cccc2Cl)CCN1,55.2,
COc1ccc(F)cc1C(=O)N1CCC(CN)CC1,-0.7009,
CCc1nsc(N2CC(CO)C2)n1,7.559,
OCc1cnc2c(F)cccc2c1,-7.989,
CCc1ccccc1NC(=O)C1=NN(C)C(=O)CC1,53.5,
Cc1ccc([C@]2(O)CC[C@H]3CN(Cc4cccc(Cl)c4Cl)C[C@H]32)nc1.O=C(O)CC(O)(CC(=O)O)C(=O)O,,51.44
CCn1cc(NC(=O)c2cc(C)nc(N3CCOCC3)n2)cn1,,48.82

SMILES,Percent Effect (50 µM) [%],Percent Effect (10 µM) [%]
COc1ccc(OC)c(NC(=O)N2CC(C)(OC)C2)c1,3.541,
CN(C)[C@@H]1CN(C(=O)c2cccn2C)C[C@H]1CO,-4.756,
Cc1ccoc1C(=O)NC1CCN(Cc2ccccc2F)CC1,,-8.886
COc1cccc(COCC(=O)N2CCCC(n3cncn3)C2)c1 (stereo unspecified),,5.194
COc1ccc(C(CO)N(C)Cc2ccncc2)cc1 (stereo unspecified),7.987,
CN1CCN(Cc2c(-c3ccco3)[nH]c3ncccc23)CC1,,84.72
Cn1ccnc1SCC(=O)Nc1cccnc1,-23.51,
CCCOc1ccc2ccccc2c1CN1CC[C@@]2(O)CCNC[C@H]2C1,,3.549
CC(C)n1cnnc1CN1CCN(c2nc[nH]n2)CC1,14.64,
CC(C)CCC(=O)N1CCN(c2ncnc3nc(N)ccc23)CC1,,1.58
Cc1n[nH]c(SCC(=O)NC2CCCCC2)n1,32.19,
CC(C)c1cc(=O)[nH]c(C(C)(C)N)n1.Cl,,21.75
Cc1cc(C)nc(NC(=O)c2ccncc2)c1,31.27,
CCN(CC(C)C#N)C(=O)c1sccc1C (stereo unspecified),16.85,
Cc1cc(C)n(-c2cncc(NCCNC(=O)C3CCCC3)n2)n1,,-17.81
Nc1c[nH]nc1C(=O)NCc1cccc(Cl)c1,95.75,
COc1cccc(-c2cc(C(=O)Nc3nc[nH]n3)[nH]n2)c1,,20.51
Cc1cc(C)cc(-n2ncc3c2CCCC3N)c1 (stereo unspecified),,16.38
CCNC(=O)CNc1noc(C(C)(C)C)n1,-18.17,
c1cc(-c2cnccn2)cc(-c2ccn(CCN3CCCCC3)n2)c1,,-6.783
